PubChem BioAssay AID687031 (Broad Institute, 2013)
Screen size: about 1,400 compounds; about 50 (4%) were called active.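 How the source made its calls: active means fitted curve reaches 30% CPE protection at or below the top valid dose, with every test run called active; inconclusive means test runs disagree, some active and some not; inactive means every test run inactive, including effects in the wrong direction.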 The list is a sample of the results. Potency and affinity values are given separately.

test: Dengue virus 2 cytopathic effect protection, dose response, BHK-21 cells, ATP luminescence, cherry-pick (AID 687031); details: BHK-21 DENV2 CPE protection, 5 d; series mostly up to 19.5 µM

outcome, inactive:
COc1ccc(C(CCN2CCOCC2)c2c(OC)cc(OC)c3c(C)cc(=O)oc23)cc1 (stereo not drawn)
CN1C[C@@H]2[C@@H]3C(=O)N(Cc4ccccc4)C(=O)[C@@H]3[C@](C)(C1=O)N2C(=O)c1ccc(C(C)(C)C)cc1
Cc1ccc(S(=O)(=O)N2CCN(C(=O)COC(=O)Cc3ccc(Cl)cc3)CC2)c(C)c1
O=C(c1ccccc1Cc1ccccc1)N1CCN(S(=O)(=O)c2ccccc2)CC1
O=C1[C@@H](Oc2ccccc2)[C@@H](c2ccncc2)N1c1ccncc1
Cc1ccc2ccc(C(Nc3ccccc3)c3ccccc3)c(O)c2n1 (stereo not drawn)
Cc1ccc(CNC(=O)C2CCC(=O)N(CCc3ccccn3)C2)s1 (stereo not drawn)
Cc1cccc(N2CCN(C(C(=O)NCc3ccccc3)c3ccc(F)cc3)CC2)c1C (stereo not drawn)
CC1(C)CC(=O)N(CC(=O)O)c2ccccc2S1(=O)=O
CCNC(=O)C[C@H]1CC[C@@H]2[C@H](COC[C@H](O)CN2Cc2ccc(Cl)c(Cl)c2)O1
Cc1noc(C)c1S(=O)(=O)Nc1ccc2c(c1)C(=O)N([C@H](C)CO)C[C@H](C)[C@H](CN(C)C(=O)Nc1ccccc1)OCCCC[C@@H](C)O2
Cc1noc(C)c1S(=O)(=O)Nc1ccc2c(c1)C(=O)N([C@@H](C)CO)C[C@@H](C)[C@@H](CN(C)C(=O)Nc1ccccc1)OCCCC[C@@H](C)O2
CNc1cc(-c2ccc(O)cc2C)ncn1
O=C(C1CC1)N1CC[C@@H]2[C@H]1c1cc(-c3ccc(F)cc3)ccc1N[C@@H]2CO
O=C(C1CCOCC1)N1CC[C@@H]2[C@H]1c1cc(-c3cccc(F)c3)ccc1N[C@@H]2CO
Cc1ccc(S(=O)(=O)c2nnn3c2nc(N2CCOCC2)c2ccccc23)cc1C
CCCN(CC(=O)Nc1ccccc1C)C(=O)C1CCN(S(=O)(=O)c2ccc(C)c(C)c2)CC1
CCC(C)(C)C1CCc2[nH]nc(C(=O)NCc3ccccn3)c2C1 (stereo not drawn)
O=C(NCc1ccccn1)C(=O)NCC1OCCN1S(=O)(=O)c1ccc(Br)cc1 (stereo not drawn)
COc1ccc(CN(C)C[C@H]2OCCCC[C@@H](C)Oc3ccc(NC(=O)NC(C)C)cc3C(=O)N([C@H](C)CO)C[C@H]2C)cc1
CN1c2ccc(-c3cccc(F)c3)cc2[C@H]2[C@H](CCN2C(=O)Cc2cccnc2)[C@H]1CO
O=C(C1CCOCC1)N1C[C@@H]2[C@H](c3ccccc31)[C@H](CO)N2C(=O)c1ccccc1
CC(C)NC(=O)N1C[C@H]2[C@@H](c3ccccc31)[C@@H](CO)N2C(=O)c1ccccn1
COc1ccc2ccccc2c1/C=N/NC(=O)c1ccccc1F
Cc1ccccc1S(=O)(=O)N1CC[C@H]2[C@@H](CO)N(C)c3ccc(Br)cc3[C@H]21
CCOc1ccc2[nH]c3ncccc3c(=O)c2c1
CC1(C(=O)NCc2cccs2)Cc2c(-c3cccc(C(F)(F)F)c3)ccnc2O1 (stereo not drawn)
CCc1nnc(NC(=O)c2ccc(F)c(S(=O)(=O)N3CCCCC3)c2)s1
O=C(C[C@H]1C[C@@H]2c3cc(NC(=O)CC4CC4)ccc3O[C@@H]2[C@H](CO)O1)NCc1ccccc1
CN(C)CC(=O)Nc1ccc2c(c1)[C@H]1C[C@H](CC(=O)NC3CCCCC3)O[C@@H](CO)[C@H]1O2
Cc1ccc(NCC(=O)N/N=C/c2cccc(Br)c2)cc1
CCCCCC(=O)N1C[C@@H](n2cc(C3CC3)nn2)[C@H](O)C[C@@H]1c1ccccc1
Cc1ccccc1CN1C(=O)CN(S(C)(=O)=O)CC1(C)C(=O)NCc1ccccc1 (stereo not drawn)
COCCNC(=O)C1CCC(CNS(=O)(=O)c2ccc(F)cc2)CC1 (stereo not drawn)
CC(=O)Nc1cccc(C(=O)OC(C)C(=O)NC(=O)NC2CCCCC2)c1 (stereo not drawn)
CCOC(=O)C1=C(C)NC(=O)NC1c1ccc(N(C)C)cc1 (stereo not drawn)
N#C[C@@H]1[C@H](c2ccc(-c3ccccc3F)cc2)[C@H](CO)N1C(=O)C1CC1
Cc1ccc(S(=O)(=O)N2CCOCC2)cc1NC(=O)CN(C)CC(=O)Nc1cccc(F)c1
CCN(CC(=O)Nc1c(F)cccc1F)C(=O)C1CCN(S(=O)(=O)c2ccc(F)cc2)CC1
COc1ccc(-c2cc(C(=O)NCCCN3CCCC3=O)c3ccccc3n2)cc1
CSc1cccc(NC(=O)CC2Oc3ccccc3NC2=O)c1 (stereo not drawn)
CCOc1ccc(N(CC(=O)NC2CCCC(C)C2C)S(=O)(=O)c2c(C)noc2C)cc1 (stereo not drawn)
Cn1c(=O)c2[nH]c(CCCCc3nc4ccccc4[nH]3)nc2n(C)c1=O
COc1ccc(CC(N)c2csc(NC(=O)c3ccc(OC)cc3)n2)cc1 (stereo not drawn)
Nc1ccc(CC(N)c2csc(Nc3cc(Oc4ccccc4)ncn3)n2)cc1 (stereo not drawn)
CC(C)SCc1cc(N2CCCC2)nc(-c2ccccc2)n1
COc1ccccc1-c1noc2c1C(=O)N(Cc1cn(Cc3ccccc3)nn1)CC2
COc1ccc2ccccc2c1-c1sc(Nc2ccccc2)n[n+]1-c1ccc(F)cc1
CNC[C@@H]1OCCCC[C@H](C)Oc2ccc(NS(=O)(=O)c3c(C)noc3C)cc2C(=O)N([C@@H](C)CO)C[C@@H]1C
O=C(NCc1cccs1)c1cccc(Nc2nc3ccc(Br)cc3[nH]2)c1
CC1CCCCC12NC(=O)N(CC(=O)NCc1cccs1)C2=O (stereo not drawn)
CN(Cc1ccccc1)CC1CCCN(CCc2ccccc2F)C1 (stereo not drawn)
CC(C)Cc1ccc(C(C)C(N)=NCCc2ccccc2)cc1 (stereo not drawn)
CCN(C)C1CN(Cc2cn(Cc3ccc(F)cc3)nn2)S(=O)(=O)C1 (stereo not drawn)
CCOc1ccc(Oc2nc(NCC(C)C)nc(OC)n2)nn1
O=C(NC(C(=O)N1CCCC1C(=O)NC1CCCC1)c1ccccc1)c1cccs1 (stereo not drawn)
NS(=O)(=O)c1ccc(CCNC(=O)C2CCCN2C(=O)c2cccs2)cc1 (stereo not drawn)
CCC(=O)N1CC2(C1)CN(C(=O)Nc1ccc(F)cc1)[C@H](CO)c1c2c2ccc(OC)cc2n1C
